PubChem BioAssay (NCI)
This is part of a sample that, as a whole, favours compounds with a hit. Of some 79,000 tested, about 15% had one in any assay. No stated cut-off is given here; in the data, active means growth inhibition above about 70%; inactive means the rest.

Legend:
[1] = NCI Yeast Anticancer Drug Screen. Data for the rad50 strain (AID 155);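 further: 0% = growth of vehicle-only cultures of the same strain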; conditions: S. cerevisiae rad50 strain growth inhibition; at 50.0 µM; hits give high values
How it was run: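 DNA repair mutant yeast, compound exposure, growth read-out; inhibition is taken relative to vehicle.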

[2] = NCI Yeast Anticancer Drug Screen. Data for the mec2-1 strain (AID 157); conditions: S. cerevisiae mec2-1 strain, at 50.0 µM, hits give high values
How it was run: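 Growth inhibition is read against vehicle-treated controls after compound exposure of the mec2-1 yeast strain, which is defective in DNA damage repair or cell cycle control.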

[3] = NCI Yeast Anticancer Drug Screen. Data for the sgs1 mgt1 strain (AID 161);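 further: 0% = growth of cultures given vehicle only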; conditions: S. cerevisiae sgs1 mgt1 strain, at 50.0 µM, hits give high values
How it was run: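 Percent growth inhibition was derived by comparing compound-exposed mutant yeast with vehicle-exposed cultures. The strain carries alterations in DNA damage repair.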

[4] = NCI Yeast Anticancer Drug Screen. Data for the cln2 rad14 strain (AID 165);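 further: 0% = growth equal to vehicle treated cultures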; conditions: S. cerevisiae cln2 rad14 strain, at 50.0 µM, hits give high values
How it was run: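 Growth inhibition, relative to vehicle-treated controls, is the read-out. The test organism is a yeast strain with defined genetic alterations, cln2 rad14.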

[5] = NCI Yeast Anticancer Drug Screen. Data for the bub3 strain (AID 167); conditions: S. cerevisiae bub3 mutant strain, at 50.0 µM, hits give high values
How it was run: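 In this screen, a yeast mutant lacking normal mitotic checkpoint function is challenged with compound. Relative growth versus vehicle gives the inhibition value.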

[6] = NCI Yeast Anticancer Drug Screen. Data for the mlh1 rad18 strain (AID 175); conditions: S. cerevisiae mlh1 rad18 strain growth inhibition; at 50.0 µM; hits give high values
How it was run: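 Cells of a genetically altered yeast strain, deficient in DNA damage repair, were treated with compound. Their growth was then compared with that of vehicle-treated cultures to give inhibition.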

Measured: growth inhibition

C=CCOc1ccc(C2CCCCC2)cc1
inactive: [1] 42% | [2] 16.9% | [3] 20.5% | [4] 11.6% | [5] -2.75% | [6] 18.3%

CNC(=O)NC1C(O)COC(OC)C1O (stereo not given)
inactive: [1] -2.65% | [2] 3.4% | [3] -0.6% | [4] -37.1% | [5] -4.15% | [6] 0.25%

COc1ccc(/C=N/NC=O)cc1OC
inactive: [1] 7.35% | [2] 6.5% | [3] 1.2% | [4] 1.45% | [5] -12.5% | [6] -2.85%

CCCC(CCC)(C(=O)OCC)C(=O)OCC
inactive: [1] 1.45% | [2] 6.15% | [3] -1.3% | [4] -15.4% | [5] -4.25% | [6] 0.65%

CC(C)(c1ccsc1)c1sccc1C(=O)O
inactive: [1] -4.7% | [2] 2.95% | [3] 8.55% | [4] -19.4% | [5] -2.95% | [6] 16.2%

O=C1CCCC2=C1CC1=C(CCCC1=O)N2c1ccccc1C(=O)O
inactive: [1] -25.2% | [2] -20.8% | [3] -23.8% | [4] -5% | [5] -21.9% | [6] -36.3%

Cc1[nH]c2ccccc2c1C(CC(=O)O)c1ccccc1 (stereo not given)
inactive: [1] 13.6% | [2] -1.4% | [3] -12.8% | [4] -4.85% | [5] -4.55% | [6] -4.4%

Cc1cc(C)c(/C=C/c2c(C)cc(C)cc2C)c(C)c1
inactive: [1] 9.25% | [2] -12.9% | [3] 4.2% | [4] -26.4% | [5] -4.45% | [6] -0.5%

Brc1ccccc1N=Nc1ccccc1Br
inactive: [1] -13.6% | [2] 3.95% | [3] 0.6% | [4] -18.6% | [5] -8.5% | [6] -20.5%

COC(=O)/C=C1/CC[C@H]2[C@@H]3CCC4=CC(=O)CC[C@]4(C)[C@H]3C(=O)C[C@]12C
inactive: [1] 42.5% | [2] 6.35% | [3] 14.3% | [4] -28% | [5] 14.2% | [6] 33.2%

Cc1ccccc1S(=O)(=O)OC1NS(=O)(=O)c2ccccc21 (stereo not given)
inactive: [1] 15.8% | [2] -1% | [3] -36.9% | [4] -15.6% | [5] -23.3% | [6] 2.9%

CCN(CC)c1ccc(/C=N\NC(=S)N/N=C/c2ccc(N(CC)CC)cc2)cc1
inactive: [1] -2.3% | [2] 0.85% | [3] 7.9% | [4] 33% | [5] -0.95% | [6] -1.1%

Cc1ccc2c(c1)C(c1ccccc1)(c1ccccc1)OC2=O
inactive: [1] 17.6% | [2] 11.9% | [3] 6.75% | [4] 7.95% | [5] 11.4% | [6] 20.4%

CCCCN(CCCC)CCCNC(=S)Nc1ccccc1
inactive: [1] -3.25% | [2] 24.2% | [3] 38.1% | [4] -7.25% | [5] 3.25% | [6] 36.4%

CCC(C(O)c1ccccc1)[N+](=O)[O-] (stereo not given)
inactive: [1] 54.8% | [2] 31.3% | [3] 9.5% | [4] -8.75% | [5] -11.1% | [6] 10.3%

CC(=O)OC1CC(OC(C)=O)C(OC(C)=O)CC1OC(C)=O (stereo not given)
inactive: [1] 7.95% | [2] -5.15% | [3] -9.45% | [4] -18.2% | [5] 1.05% | [6] 12.6%

O=[N+]([O-])c1ccc2c(Cl)[nH]nc2c1
inactive: [1] 35.1% | [2] 27.6% | [3] 29.8% | [4] 30.8% | [5] 39% | [6] 23.9%

CN1NC2(CCCCC2)ON=C1c1ccccc1
inactive: [1] 5.35% | [2] -5.5% | [3] 11.1% | [4] 7.9% | [5] -6.35% | [6] 10.7%

C/C(=C/c1ccccc1)C(F)F
inactive: [1] 3.9% | [2] -5.7% | [3] -13% | [4] -7.45% | [5] -11.6% | [6] 8.75%

Cn1c(=O)c2[nH]c(C3CC(=O)CC(c4nc5c([nH]4)c(=O)n(C)c(=O)n5C)N3)nc2n(C)c1=O (stereo not given)
inactive: [1] -1.75% | [2] 5.1% | [3] -14.4% | [4] 1.8% | [5] -27.4% | [6] 7.15%

Cc1ccc(/C=C/c2cc(/C=C/c3ccc(C)cc3)c([N+](=O)[O-])cc2[N+](=O)[O-])cc1
inactive: [1] 23.2% | [2] -15.2% | [3] -2.3% | [4] -61.8% | [5] -1.4% | [6] 1.2%

C/C(=N\N)c1ccc(Cl)cc1O
inactive: [1] 7.45% | [2] -34.2% | [3] 7.2% | [4] 4.25% | [5] 3.5% | [6] 16%

COC(=O)c1c[nH]c(C=O)c1C
inactive: [1] 15.8% | [2] -0.7% | [3] -6.95% | [4] -67.8% | [5] 8.3% | [6] 8.8%

COC(OC)C1(c2ccccc2)NC(=O)N(Cc2ccccc2)C1=O (stereo not given)
inactive: [1] 3.1% | [2] -10% | [3] -1.3% | [4] -49.5% | [5] 2.85% | [6] -9.65%

O=C1CCC(O)=C1O
inactive: [1] -7.75% | [2] -11.4% | [3] 2.3% | [4] 26.5% | [5] -2.35% | [6] -0.25%

O=C(OCC(OC(=O)c1ccccc1)C(OC(=O)c1ccccc1)C(OC(=O)c1ccccc1)C(COC(=O)c1ccccc1)OC(=O)c1ccccc1)c1ccccc1 (stereo not given)
inactive: [1] 22.1% | [2] 10% | [3] 10.7% | [4] 5.55% | [5] -5.45% | [6] 7.65%

CCN(c1ccccc1C(=O)O)S(=O)(=O)c1ccc(C)cc1
inactive: [1] 1.9% | [2] -1.95% | [3] 23.2% | [4] 27.6% | [5] 22% | [6] 11.9%

Clc1ccc2nc(/C=C/c3ccccc3)cnc2c1
inactive: [1] 14.6% | [2] 11.2% | [3] 13.3% | [4] 8.9% | [5] 14.1% | [6] 22.5%

CCCCCCCCCCN(CCCCCCCCCC)CC(O)c1cc(-c2ccc(Cl)cc2)nc2ccccc12 (stereo not given)
inactive: [1] 25.6% | [2] 17.1% | [3] 39.4% | [4] 31.2% | [5] 34.6% | [6] 50.2%

COCn1c(C(=O)c2ccc(OC)cc2)cc2ccccc21
inactive: [1] 7.45% | [2] 11.8% | [3] -3.9% | [4] -11.5% | [5] 16.1% | [6] 23.4%

CCOC(=O)c1cnc2ccc(OC)cc2c1
inactive: [1] 0.7% | [2] 0.7% | [3] -6.35% | [4] -76.6% | [5] 35.5% | [6] 18.3%

COc1ccc(C2C(Cl)C(=O)N2NC(=O)c2ccccc2O)cc1 (stereo not given)
inactive: [1] -27.2% | [2] -17.4% | [3] -38.1% | [4] -1.45% | [5] -4.6% | [6] -34.8%

CCCCCCCCCCCCCCCCCC(=O)NC(=O)Nc1ccc(C)cc1
inactive: [1] -3.9% | [2] 17.6% | [3] -10.1% | [4] -17% | [5] -9.65% | [6] 11.2%

NNc1ccc(S(=O)(=O)C(F)F)cc1
inactive: [1] 29.9% | [2] -29.2% | [3] 20.6% | [4] 41% | [5] 41.2% | [6] 13.1%

CC(=O)[CH-]C(=O)c1ccccc1.CC(=O)[CH-]C(=O)c1ccccc1.CC[C@H](CCC(C)[C@H]1CCC2[C@@H]3CC=C4C[C@@H]([O-])CC[C@]4(C)C3CC[C@@]21C)C(C)C.CC[C@H](CCC(C)[C@H]1CCC2[C@@H]3CC=C4C[C@@H]([O-])CC[C@]4(C)C3CC[C@@]21C)C(C)C.Cl.[Ti+4] (stereo not given in full)
inactive: [1] 19% | [2] 3.9% | [3] 23.2% | [4] -11.2% | [5] 27.1% | [6] 5.05%

CCC(c1ccc(O)cc1)c1cc2c(cc1OCCO)OCO2 (stereo not given)
inactive: [1] -15.7% | [2] -9.25% | [3] -5.7% | [4] -11.2% | [5] -7.9% | [6] -5.3%

CC(=O)n1oc2c(Br)cc(Br)cc2c1=O
inactive: [1] -0.75% | [2] 2.85% | [3] 3.7% | [4] -2.55% | [5] -1.05% | [6] 15.1%

CC(=O)Oc1ccc(/C=N\N(C)CN(C)/N=C/c2ccc(OC(C)=O)cc2)cc1
inactive: [1] 14% | [2] -9.65% | [3] 31.6% | [4] 18.4% | [5] 1.65% | [6] 17.7%

O=c1[nH]n(CCc2ccccc2CCl)c2ccc([N+](=O)[O-])cc12
inactive: [1] 26% | [2] 14.6% | [3] 16.4% | [4] 9.45% | [5] 38.7% | [6] -10.6%

Cc1nc2c(c(=O)[nH]1)S/C(=C(/C#N)c1nc3ccccc3[nH]1)N2c1ccccc1
inactive: [1] -39.8% | [2] -29% | [3] -42.4% | [4] -22% | [5] -40.8% | [6] -47.9%
